Bioassay records from PubChem.
Rows were chosen to be rich in hits. Some 7.3% of all compounds tested hit in one or more screens of this group.
HCMV inh: human cytomegalovirus inhibition; HFF cells, HCMV-luciferase reporter, 72 h; active compounds read low; AID 1259415; hit rate 4.5% among 410,000; activity change, negative = inhibition, % at 57.5 µM; in the data active means activity change below about -60%; inconclusive means no clear call, values can overlap the other calls; inactive means above about -39%
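Screen run at 2 compound doses on HFFs infected with reporter HCMV, MOI 1 PFU/cell. Luciferase activity from cell lysates at 72 h post infection gave inhibition relative to buffer-only and Salinomycin wells.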
FMDV antiviral: blocks foot and mouth disease virus | Potency, µM (titrated, usually from 57.9 µM), usual class: inhibitors | hit rate 1.2% among 410,000 | FMDV antiviral cell-based qHTS; calls by dose curve; tested in HEK293T cells; further: read-out not given here; nearly all actives have a fitted effect of over 45% in size
VACV Venus inh: vaccinia inhibition (Venus reporter); Vaccinia virus Venus reporter expression, fluorescence; Potency, µM (titrated, usually from 36.5 µM), usual class: inhibitors; hit rate 0.46% among 330,000; AID 720580; calls by dose curve; tested in A549 cells; further: nearly all actives have a fitted effect of over 30% in size
HCV inh: blocks hepatitis C virus | Huh7.5.1 HCVcc-Cre infection, luciferase reporter, 44 h | Potency, µM (top dose mostly 41.8 µM), actives largely listed as inhibitors | hit rate 3.4% among 340,000 | AID 651820; active means well fitted inhibition curve with a large enough effect; inconclusive means small, poorly fitted or top-dose-only effect, or another doubt; inactive means no such curve, though single readings can be large or run the other way
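A cell-based infection assay in which seeded cells (1,000 per well) receive test compound after 4 h, are inoculated with HCVcc-Cre at approximately 0.5 moi, and are incubated 44 h before luminescence detection.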
Vaccinia mCherry: vaccinia inhibition (mCherry reporter); Potency, µM (titrated, usually from 36.5 µM), usual class: inhibitors; Vaccinia virus mCherry reporter infection, fluorescence; hit rate 0.63% among 310,000; AID 720579; calls by dose curve; tested in A549 cells; further: nearly all actives have a fitted effect of over 35% in size
Large screens that a line does not name were inactive.

COc1ccccc1N(CC(=O)Nc1ccc2c(c1)OCO2)S(=O)(=O)c1ccc(C)cc1	none (no result: HCV inh)
Cc1ccc(OCc2ccc(C(=O)Nc3c(C)nn(Cc4c(F)c(F)c(F)c(F)c4F)c3C)o2)c([N+](=O)[O-])c1	FMDV antiviral inconclusive, HCV inh 16µM (no result: VACV Venus inh, Vaccinia mCherry)
Cc1cc(C)nc(OC(=O)c2ccc(Cl)cc2Cl)n1	HCMV inh -102 (no result: FMDV antiviral, VACV Venus inh, HCV inh, Vaccinia mCherry)
CCN(CCNC(=O)CS(=O)(=O)Cc1nc(-c2cccc(OC)c2)oc1C)c1ccccc1	HCV inh 22µM (no result: VACV Venus inh, Vaccinia mCherry)
Cc1cc(C)c2c(=O)[nH]c(SCC(=O)c3ccc(F)c(C)c3)nc2n1	HCMV inh -103
Cc1ccc2sc(N(CCCN(C)C)C(=O)CCS(=O)(=O)c3ccccc3)nc2c1C	FMDV antiviral 32µM, HCV inh inconclusive (no result: VACV Venus inh, Vaccinia mCherry)
COc1ccccc1N1CCN(c2nc(CNC(=O)c3cc(C)oc3C)nc3ccccc23)CC1	none (no result: HCMV inh, HCV inh)
CN(C)CCN(C(=O)CCS(=O)(=O)c1ccccc1)c1nc2c(F)cccc2s1	none
CC(=O)N1CCN(c2nc(CC(C)C)c3c(c2C#N)CCC3)CC1	HCV inh inconclusive
CCOC(=O)N1CCC(NS(=O)(=O)c2ccc(NC(C)=O)c(Cl)c2)CC1	HCV inh 6.3µM
Cc1cccc(C)c1OCC(=O)Nc1c(C)nn(C)c1C	FMDV antiviral inconclusive (no result: VACV Venus inh, Vaccinia mCherry)
O=S(=O)(c1ccccc1Br)N1CCN(c2nc(-c3ccccc3)nc3ccccc23)CC1	none (no result: HCMV inh, FMDV antiviral, HCV inh)
Cc1ccc(C2=CN(CCC(=O)O)C(=O)C2)cc1	none (no result: FMDV antiviral, VACV Venus inh, HCV inh, Vaccinia mCherry)
O=C1c2c(O)cc(O)cc2O[C@H](c2ccc(O)cc2)[C@H]1O	none
COc1ccc(Cl)c2sc(N(CCN(C)C)C(=O)CCS(=O)(=O)c3ccc(C)cc3)nc12	HCV inh inconclusive
C=CCNc1nc(S(=O)Cc2ccc(C)cc2)nc2c1CCCC2 (stereo unspecified)	HCMV inh -98.3 (no result: VACV Venus inh, Vaccinia mCherry)
O=C(CCl)NC(=O)NC12CC3CC(CC(C3)C1)C2	HCMV inh -99.2, FMDV antiviral inconclusive
CCOC(=O)/C=C/[C@H](CCc1ccccc1)NC(=O)C(F)(F)F	none (no result: FMDV antiviral, VACV Venus inh, HCV inh, Vaccinia mCherry)
COc1ccc(Nc2c3c(nc4ccccc24)CCC3)cc1	HCMV inh -94.0, FMDV antiviral inconclusive, VACV Venus inh inconclusive, HCV inh inconclusive, Vaccinia mCherry inconclusive
COc1ccc(C)cc1Nc1c2c(nc3ccccc13)CCC2	HCMV inh -88.5, FMDV antiviral inconclusive, HCV inh inconclusive, Vaccinia mCherry inconclusive
COc1cc([N+](=O)[O-])ccc1NC(=O)NCC1CCN(Cc2ccc(Cl)cc2)CC1	VACV Venus inh inconclusive, HCV inh 12.6µM
COc1cccc(-c2nc(CS(=O)(=O)CC(=O)Nc3c(C)cc(C)cc3C)c(C)o2)c1	HCMV inh -62 (no result: HCV inh)
COc1cccc(C(=O)Nc2sc3c(c2C(=O)O)CCCC3)c1	VACV Venus inh inconclusive, HCV inh 13µM, Vaccinia mCherry inconclusive
N=c1n(Cc2ccccc2)c2ccccc2n1CC(O)COc1ccc(Cl)cc1Cl (stereo unspecified)	HCMV inh -101.4, FMDV antiviral 35.5µM, VACV Venus inh inconclusive, HCV inh 11.2µM, Vaccinia mCherry inconclusive
CCc1ccccc1NC(=O)C1CCN(c2nn3c(=O)cc(C)nc3s2)CC1	none (no result: HCV inh)
Cc1cccc(-n2c(-c3ccc([N+](=O)[O-])cc3)nc3ccccc3c2=O)c1	HCMV inh inconclusive
CCn1c(=N)n(CC(O)COc2ccccc2)c2ccccc21 (stereo unspecified)	none (no result: HCV inh)
O=C(NCC1CCCO1)c1cc2ccccc2nc1Cl (stereo unspecified)	HCMV inh -70 (no result: VACV Venus inh, Vaccinia mCherry)
N#Cc1c(N2CCN(C(=O)c3ccccc3Cl)CC2)nc(-c2ccccc2)c2c1CCCC2	HCV inh inconclusive
C/C=C(\C)C(=O)NCCN1Cc2ccccc2OC(c2ccccc2OC)C1 (stereo unspecified)	none (no result: HCMV inh, HCV inh)
C/C(=N\Nc1cc(C)nc(NCc2ccccc2)n1)c1cccc([N+](=O)[O-])c1	HCV inh 2µM (no result: VACV Venus inh, Vaccinia mCherry)
CC(C)Cc1nc(N2CCNCC2)c(C#N)c2c1CCC2	HCV inh 3.16µM
COc1ccc(CN2C(=O)C(Cc3ccccc3)Nc3ncnc(N4CCN(c5ccccc5)CC4)c32)cc1 (stereo unspecified)	HCMV inh inconclusive, HCV inh 3.2µM
COc1cc(C2c3c(oc4ccccc4c3=O)C(=O)N2c2nnc(C(C)C)s2)cc(OC)c1OC (stereo unspecified)	none (no result: HCV inh)
NC[C@H]1O[C@H](O[C@H]2[C@H](O)[C@@H](O[C@H]3O[C@H](CO)[C@@H](O)[C@H](N)[C@H]3O)[C@H](N)C[C@@H]2N)[C@H](N)[C@@H](O)[C@@H]1O	none (no result: HCMV inh, HCV inh)
CCOC(=O)N1CCN(S(=O)(=O)/C=C/c2ccccc2)CC1	none (no result: VACV Venus inh, Vaccinia mCherry)
CCCS(=O)(=O)c1snnc1C	HCMV inh -72
CCS(=O)(=O)Nc1c(C(=O)O)[nH]c2ccccc12	HCMV inh -108
Cn1cccc1-c1cc2n(n1)CCC(=O)N2CCCC(=O)NCc1cccc(Cl)c1	none (no result: HCV inh)
CCC(c1nnnn1CCc1ccccc1)N(Cc1ccco1)Cc1cc2c(C)ccc(C)c2[nH]c1=O (stereo unspecified)	VACV Venus inh inconclusive, HCV inh 11µM (no result: Vaccinia mCherry)
FC(F)(F)c1cccc(-c2cnc3ccc(C4CC4)nn23)c1	HCMV inh -82.0 (no result: FMDV antiviral, VACV Venus inh, HCV inh, Vaccinia mCherry)
CN(C)CCNC(=O)c1cc2c(s1)-c1ccc(Cl)cc1SC2	HCMV inh -99.8, FMDV antiviral inconclusive, VACV Venus inh 3.55µM, HCV inh 11.2µM, Vaccinia mCherry inconclusive
Nc1ncc(Br)cc1S(=O)(=O)Nc1cc(C(F)(F)F)cc(C(F)(F)F)c1	HCMV inh -101, VACV Venus inh inconclusive, HCV inh inconclusive, Vaccinia mCherry inconclusive
COc1ccc(Nc2c3ccccc3nc3ccccc23)cc1	HCMV inh -101.8, FMDV antiviral inconclusive, VACV Venus inh inconclusive, HCV inh inconclusive, Vaccinia mCherry inconclusive
COCCn1c(N)c(C(=O)NCC2CCCO2)c2nc3ccccc3nc21 (stereo unspecified)	none
CCNc1ccc(/C=C2\C=Cc3ccccc32)cc1	none (no result: HCMV inh, FMDV antiviral, HCV inh)
COc1ccc(CNC(=O)c2cc(C3CC3)nc3c2cnn3C(C)C)cc1	HCV inh 2.24µM (no result: VACV Venus inh, Vaccinia mCherry)
CCN(CC)S(=O)(=O)c1ccc(N2CCN(c3ccccc3OC)CC2)c(N)c1	HCMV inh -80, FMDV antiviral 22µM, HCV inh inconclusive, Vaccinia mCherry inconclusive
CCc1ccc(C(C)NC(=O)C2(C)CC2(Br)Br)cc1 (stereo unspecified)	none
CCC(=O)Nc1nc(C)c(-c2csc(Nc3cccc(C(=O)O)c3)n2)s1	none
CS(=O)(=O)c1ccc(C(=O)Nc2cc(S(C)(=O)=O)ccc2Cl)cc1	HCMV inh inconclusive, FMDV antiviral inconclusive
COc1ccc([N+](=O)[O-])cc1NC(=O)C(C)OC(=O)c1ccccc1C(=O)c1ccc(Cl)cc1 (stereo unspecified)	HCMV inh -65.2, HCV inh inconclusive
COCCN1C(=O)Cc2c1nc(N)c1c(N)nc(N3CCN(c4ccc(F)cc4)CC3)c(C#N)c21	HCMV inh inconclusive (no result: VACV Venus inh, Vaccinia mCherry)
Fc1ccc(Nc2c3c(nc4ccccc24)CCC3)cc1	HCMV inh -63.9, HCV inh 14.1µM
COC(=O)c1c(NC(=O)c2ccc(C)o2)sc2c1CCCCC2	HCV inh 11µM
